Screening data deposited in PubChem BioAssay by National Center for Advancing Translational Sciences (NCATS).
D1 antagonist: antagonists of human D1 dopamine receptor; HEK293 TREx D1 cells, calcium flux, dopamine EC80; active compounds read low; 3.2% of 360,000 active; P21728; activity change, negative = inhibition, % at 10 µM; in the data active = activity change below about -30%; also: % is scaled to controls: 0 for no effect and ±100 for the full control effect
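Tetracycline-induced HEK293 T-REx cells with force-coupled D1 receptor were loaded with a no-wash calcium dye. Compound was added after a 10 s baseline and read kinetically for 180 s; EC80 dopamine was then added and calcium flux followed another 180 s.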
ERG-DNA inh: ERG Ets/DNA interaction inhibition | P11308 | AID 624246 | fluorescence polarization, His-ERG Ets domain / labelled DNA | Potency, µM (series often up to 76.9 µM), for inactives: at the top dose FP activity, negative = inhibition, most hits filed as inhibitors | 0.028% of 370,000 active; active = well fitted inhibition curve with a large enough effect in the polarisation, with a control signal flat; the % refers to the polarisation;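 also: polarization taken with two DNA probes labelled with fluorescein and Texas red; potency is read from the fitted curve at half-maximal effect; % of control where 0% means no effect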
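His-tagged ERG Ets domain (1 uM in the protein solution; 300mM KCl, 50mM Tris-HCl, 1mM EDTA, 1mM DTT, pH 7.5) received compound, then a probe mix of 5 nM fluorescein-DNA and 100nM Texas-615-DNA. Fluorescence polarization was read for both dyes.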
D1 PAM: human D1 dopamine receptor positive modulation; HEK293 TREx D1 cells, calcium flux, dopamine EC20 potentiation; potentiation, % at 10 µM; 0.036% of 360,000 active; in the data active = potentiation above about 30%; also: 0% is about no effect
D1 agonist: activates the human D1 dopamine receptor; 1% of 360,000 active; AID 504660; HEK293 T-REx D1 cells, calcium flux, agonist mode; activation, % at 2 µM; P21728; in the data active = activation above about 30%; also: 0% is about no effect
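Agonism was scored from calcium flux recorded over 180 s (1 read/s) after pintool compound addition, following a 10-cycle baseline. Cells were inducible force-coupled HEK293 TREx D1, plated overnight at 30 C and loaded with no-wash calcium dye.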
D3 antag: blocks the human D3 dopamine receptor; max response, negative = inhibition, %; AID 652054; D3R cells, DiscoveRx beta-arrestin luminescence, antagonist mode; active compounds read low; 2.5% of 360,000 active; P35462; in the data active = max response below about -50%; also: % is scaled to controls: 0 for no effect and ±100 for the full control effect
Target sequence (P35462 whole entry, looked up): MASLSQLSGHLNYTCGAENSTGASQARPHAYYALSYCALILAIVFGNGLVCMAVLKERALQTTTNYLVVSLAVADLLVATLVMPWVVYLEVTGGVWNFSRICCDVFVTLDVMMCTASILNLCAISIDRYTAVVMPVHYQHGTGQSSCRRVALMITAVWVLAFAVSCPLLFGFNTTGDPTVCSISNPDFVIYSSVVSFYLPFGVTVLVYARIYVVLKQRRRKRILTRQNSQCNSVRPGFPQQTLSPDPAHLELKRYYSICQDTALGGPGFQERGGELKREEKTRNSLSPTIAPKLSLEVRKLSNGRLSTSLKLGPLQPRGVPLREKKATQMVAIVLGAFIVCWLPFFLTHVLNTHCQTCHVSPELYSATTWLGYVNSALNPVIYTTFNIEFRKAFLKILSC
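Cells expressing the human receptor were seeded at 1500 cells/well, incubated overnight at 37 degrees C in 5% CO2, then exposed to library compounds with dopamine controls for 90 minutes at 37 degrees C before luminescent detection.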
D3 ag: D3 dopamine receptor (human) agonism; D3R DiscoveRx beta-arrestin cells, luminescence, 90 min; max activation, %; 0.58% of 410,000 active; in the data active = max activation above about 30%; also: 0% is about no effect
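Agonist-mode cell screen: cells plated at 1500/well and incubated overnight at 37 °C, then exposed to library compounds for 90 min at 37 °C. Detection reagent was added for 30–60 min at room temperature, and luminescence was read.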
* hit, by the source's call; ? = inconclusive; . = not tested or not shown. A selection: hits, their analogues and other compounds. The true share with any hit is near 6.1%.

SMILES | D1 antagonist | ERG-DNA inh | D1 PAM | D1 agonist | D3 antag | D3 ag
CC(C)C[C@H](NC(=O)c1[nH]cnc1C(=O)Nc1ccc(CNC(=O)OC(C)(C)C)cc1)C(=O)OCc1ccccc1 | 6 | 7% | -4 | 8 | 26 | -16
Cc1ccc(NC(=O)Cn2nnnc2-c2ccccc2N)cc1 | 29 | -2% | 4 | -1 | . | -1
CN(C)CCNC(=O)c1cc2c(s1)-c1ccccc1OC2 | -53* | 11% | -8 | 122* | -81* | -13
OC(CNC1Cc2ccccc2C1)c1ccccc1 (stereo not given) | 1 | -11% | 1 | 5 | ? | -35
O=C(Nc1cccnc1)c1cc(-c2cccc(Br)c2)nc2ccccc12 | -16 | -3% | 0 | 3 | 22 | 3
CC(C)c1ccc(NC(=O)CN(Cc2ccccc2)S(C)(=O)=O)cc1 | -20 | 7% | -7 | 42* | -5 | 1
CCCN(CCC)CCCNC(=S)Nc1ccc2nc3n(c(=O)c2c1)CCCCC3 | -30* | 4% | -10 | 0 | -8 | -7
COc1nnc(-c2ccc(N3CCOCC3)c(NC(=O)c3ccccc3)c2)c2ccccc12 | 0 | 0% | 5 | 4 | -23 | 2
CCN(CC)c1ccc2cc(C(=O)Nc3ccccn3)c(=O)oc2c1 | -6 | -10% | 2 | 30 | 21 | -3
N#Cc1ccc(-c2nc3c4ccccc4ccn3c2Cc2ccsc2)cc1 | . | . | . | . | 0 | -8
C=C1CCC[C@]2(C)C[C@H]3OC(=O)C(CN[C@@H](C)c4ccccc4)[C@H]3CC12 (stereo not given in full) | 29 | -16% | -2 | 36* | 41 | 8
CCCCNC(=O)C(c1ccc(OCC(=O)OC)c(C(=O)OC)c1)N(CCc1ccccc1)C(=O)CCCCCN1C(=O)NC(c2ccc(-c3ccccc3)cc2)C(C(=O)OCc2ccccc2)=C1C (stereo not given) | -20 | . | -5 | 14 | . | .
CCCN(CCC)CCCNC(=O)c1cc2c(-c3ccc(OC)c(OC)c3)nn(C)c2s1 | 5 | -11% | 1 | 1 | -92* | -15
Cc1nc(SCC(=O)c2ccc(Cl)cc2)c([N+](=O)[O-])[nH]1 | -40* | -10% | -4 | 2 | -66* | 0
Nc1c(C(=O)NCCN2CCOCC2)c2nc3ccccc3nc2n1-c1cccc(F)c1 | -48* | -10% | -11 | 1 | -4 | 4
O=C1N[C@@H](Cc2ccccc2)COC(=O)[C@H](Cc2ccc(F)cc2)C/C=C\C[C@@H]1CC(=O)N(CCO)Cc1ccccc1 | . | -7% | . | . | -65* | -25
COc1ccccc1-n1c(=S)[nH]c2c(sc(=S)n2-c2ccccc2C)c1=O | 0 | 5% | -1 | 1 | -78* | 56*
O=C(CN1C(=O)NC2(CCCCC2)C1=O)Oc1ccc2c(C(F)(F)F)cc(=O)oc2c1 | 3 | 0% | 0 | 51* | 53 | 6
CCN(CC)S(=O)(=O)c1ccc(S(=O)(=O)Nc2ccc3c(c2)oc2ccccc23)cc1 | -6 | 11% | -5 | 3 | -58* | 1
Cc1nc(N2CCN(Cc3ccccc3)CC2)nc2c1C(=O)CC(c1ccco1)C2 (stereo not given) | -32* | -4% | -3 | 1 | -53* | -53
CCOC(=O)c1ccc(NC(=S)NCCc2ccccc2)cc1 | -38* | -8% | -7 | 28 | -6 | -13
COCc1cc(=O)[nH]c(SCC(=O)N2CCOCC2)n1 | -5 | 10% | -2 | 2 | 21 | 7
OCC(O)CN1CCCC1 (stereo not given) | -32* | 11% | 0 | 3 | -6 | -1
O=C(Cc1cccs1)Nc1ccc(F)c(S(=O)(=O)N2CCOCC2)c1 | -12 | 1% | -1 | 8 | 19 | 4
CCC1CCCCN1C(=O)CSc1nc(-c2ccc(OC)cc2)cc(C(F)(F)F)n1 (stereo not given) | -31* | 11% | -8 | 3 | . | 3
